# Screening results: PubChem BioAssay, National Center for Advancing Translational Sciences (NCATS)
# Only some compounds are listed: those with a hit (about 6.5% of all), similar ones and a draw of the others.
# FMDV antiviral – High Throughput Screening for Foot and Mouth Disease Virus Antivirals; FMDV antiviral cell-based qHTS; Potency, µM (titrated, usually from 57.9 µM), without a hit: top-dose activity change, negative = inhibition, usual class: inhibitors; 410,000 tested, 1.2% active; AID 1159524, 2015; calls by dose curve; tested in HEK293T cells; further: read-out not given here; potency means the concentration at half of the fitted maximal effect; nearly all actives have a fitted effect of over 45% in size
# LASV entry inh – qHTS for Inhibitors of binding or entry into cells for Lassa Virus. Lassa virus pseudotype entry inhibition, cell reporter. Potency, µM (doses to about 37.9 µM), inactives show at the highest dose activity change, negative = inhibition, actives largely listed as inhibitors. 300,000 tested, 1.2% active; calls by dose curve; tested in HEK293 cells; further: potency means the concentration at half of the fitted maximal effect; nearly all actives have a fitted effect of over 50% in size
# Vaccinia mCherry – qHTS for Stage-Specific Inhibitors of Vaccinia Orthopoxvirus: mCherry Reporter Primary qHTS; Vaccinia virus mCherry reporter infection, fluorescence; Potency, µM (highest dose often 36.5 µM), for inactives: top-dose activity change, negative = inhibition, most hits filed as inhibitors; 310,000 tested, 0.63% active; AID 720579, 2013; calls by dose curve; tested in A549 cells; further: potency means the concentration at half of the fitted maximal effect; nearly all actives have a fitted effect of over 35% in size
# VACV Venus inh – qHTS for Stage-Specific Inhibitors of Vaccinia Orthopoxvirus: Venus Reporter Primary qHTS; Vaccinia virus Venus reporter expression, fluorescence; Potency, µM (doses to about 36.5 µM), without a hit: at the highest dose activity change, negative = inhibition, usual class: inhibitors; 330,000 tested, 0.46% active; calls by dose curve; tested in A549 cells; further: potency means the concentration at half of the fitted maximal effect; nearly all actives have a fitted effect of over 30% in size
# MARV entry inh – qHTS for inhibitors of binding or entry into cells for Marburg Virus; AID 540276, 2011; Potency, µM (highest dose often 37.8 µM), for the others: at the highest dose activity change, negative = inhibition, most hits filed as inhibitors; Marburg virus pseudotyped entry inhibition, cell reporter; 300,000 tested, 1.8% active; calls by dose curve; tested in HEK293 cells; further: potency means the concentration at half of the fitted maximal effect
# HCMV inh – qHTS Assay for inhibitors of the human cytomegalovirus (HCMV) | 410,000 tested, 4.5% active | HFF cells, HCMV-luciferase reporter, 72 h; hits give low values | activity change, negative = inhibition, % at 57.5 µM; in the data active means activity change below about -60%; inconclusive means no clear call, values can overlap the other calls; inactive means above about -39%
#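 Cell-based, HFFs, 1000 cells/well, 16 h 37C; cpds in DMSO + HCMV-luc, MOI 1 PFU/cell; 72 h 37C; OneGlo luminescence after 5 min RT; norm. to buffer vs Salinomycin 10uM.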
# * hit, by the source's call; i = inactive; ? = inconclusive; · = no result shown; ! = not active in a repeat; [ ] = another dose, or the depositor's remark. On the % scale 0 is the no-effect control and ±100 the full control effect.
SMILES,FMDV antiviral,LASV entry inh,Vaccinia mCherry,VACV Venus inh,MARV entry inh,HCMV inh
COc1ccc([C@@H]2Sc3ccccc3N(CCN(C)C)C(=O)[C@@H]2OC(C)=O)cc1,-16%,2.3µM*,-14%,-13%,?,-7
Cc1ccc(-n2ncc3c(N4CCC(C(N)=O)CC4)ncnc32)c(C)c1,53%,?,·,·,12%,·
Cc1cc(C)c(NS(=O)(=O)c2ccc3c(c2)oc(=O)n3C)c(C)c1,-9%,·,-5%,-12%,·,?
CN1CCC2(CC1)[C@H]1CN(C)CC=C1C(C#N)=C(N)C2(C#N)C#N,·,·,·,·,-9%,·
CCc1ccc(-c2nc(-c3ccncc3)no2)cc1,-73%,?,·,?,13µM*,12
Cc1cc(C)cc(NC(=O)c2cc(S(=O)(=O)NCCC3=CCCCC3)ccc2F)c1,3%,19%[46.1 µM],-6%,12%,·,-14
Cc1ccc(CSCC(=O)N/N=C/c2ccc(OCC(=O)Nc3ccc(C)cc3)cc2)cc1,?,?,-19%,-12%,-12%,1
CCCC[n+]1c(/C=C/c2ccc(N(C)C)cc2)sc2ccccc21,·,·,?,-5%,·,·
CCCC(O)(c1ccc(CC)cc1)C(CN1CCOCC1)c1ccccc1 (centres undefined),?,?,-17%,-6%,?,-69*
CCN1CCCC1CNC(=O)c1cnn(-c2nccc(-c3ccc(C)o3)n2)c1C1CC1 (centres undefined),-8%,·,-16%,-7%,·,·
CCOc1ccc2nc(NC(=O)c3ccc(OC)c(S(=O)(=O)N4CCOCC4)c3)sc2c1,?,?,·,·,?,17
CCCCCCn1c(NCC)nc2c1c(=O)n(C)c(=O)n2C,?,?,·,?,?,-89*
C[C@H]1[C@@H](c2ccccc2)Oc2c(Cl)cccc2S(=O)(=O)N1C,·,·,·,·,?,-19
Cc1ccc(NC(=O)COC(=O)CN2CCSC2=O)cc1Cl,-19%,·,-5%,-8%,·,26
CC(C)c1nc(SCC(=O)Nc2ccc(N(C)C)cc2)c2ccccc2n1,?,·,·,·,·,-77*
COc1ccc(OC)c(C(=O)CC2OC(=O)c3ccccc32)c1 (centres undefined),14µM*,-4%,·,·,?,-90*
Nc1nc(C(=O)N2CCOCC2)nn1S(=O)(=O)c1ccc(Cl)cc1,13%,16%,·,·,17%,17
N#Cc1sc2nccc(Nc3ccccc3)c2c1N,?,-27%,-2%[7.34 µM],-18%[7.34 µM],-28%[46.1 µM],-87*
COc1cc(Cl)c(C)cc1NC(=O)c1ccccc1NC(=O)CN1CCN(c2ccccn2)CC1,-29%,·,·,·,·,-95*
CCCNC(=S)Nc1ccc(Br)cc1,35%,6%,·,-18%,1%,-32
O=C1C=C(NCc2ccccc2)CCC1,-19%,4%,i,-10%,?,-13
COc1ccc(O[C@H]2C=C[C@@H](c3ccccc3)O[C@@H]2CO/N=C2/[C@H]3CCn4c(=O)n(-c5ccccc5)c(=O)n4[C@H]3[C@H](O)[C@@H]3O[C@H]23)cc1,·,·,·,·,5%[14.2 µM],·
CCOc1ccccc1-n1c(CN2CCN(C(=O)c3ccco3)CC2)nc2ccccc2c1=O,-30%,7%,·,·,-5%,-105*
CNS(=O)(=O)c1ccc(NS(=O)(=O)c2ccccc2F)cc1,-16%,·,·,·,·,-24
CCC1(C2CCN(Cc3ccc(C)s3)CC2)NC(=O)N(CC2COc3ccccc3O2)C1=O (centres undefined),-20%,·,-22%,-18%,·,·
SMILES,FMDV antiviral,LASV entry inh,Vaccinia mCherry,VACV Venus inh,MARV entry inh,HCMV inh
Clc1ccc(CN=C(Nc2ccccc2)NC2CCCCC2)cc1,-24%,?,-21%,-23%,?,-77*
COc1cc(C(=O)O/N=C(\N)c2ccccn2)cc(OC)c1OC,59%,·,·,·,·,1
CC(C)Cn1c(N)c(C(=O)CSc2ccccc2)c(=O)n(C)c1=O,20µM*,1%,?,-22%,?,-29
Cc1ccc(N=C2NC(=O)/C(=C/c3cccn3C)S2)cc1C,31%,?,-28%,-23%,?,?
COc1cc(-c2ccc(NC(=O)NC3CC3)c(OC)c2)ccc1NC(=O)NC1CC1,·,·,·,·,·,-77*
Clc1ccc(-c2csc3ncnc(Sc4nnnn4-c4ccccc4)c23)cc1,·,·,10µM*,?,·,·
O=C(Nc1ccc([N+](=O)[O-])cc1)C1CC1(c1ccccc1)c1ccccc1 (centres undefined),-22%,-8%,1%,-17%,?,35
Nc1cc(=O)[nH]c2c1CCC2,·,·,-4%,-16%,·,·
Cc1ccc2c(c1)CC(C)N2S(=O)(=O)c1nnc(NC(=O)CC(C)C)s1 (centres undefined),5%,-11%[46.1 µM],-12%,-10%,·,-12
O=C(CC(NC(=O)C(F)(F)F)c1ccccc1)Nc1nnc(CCc2ccccc2)s1 (centres undefined),-17%,-7%,i,-5%,?,-65*
CN1N=C(C(C)(C)C)CC1=O,-9%,-6%,-2%,2%,22µM*,?
Cc1ccc(CNC(=O)CCS(=O)(=O)c2cc3c(cc2Cl)NC(=O)CO3)cc1,-4%,?,2%,-3%[7.34 µM],·,-105*!
c1ccc2c(c1)-c1nc3ccccc3cc1C2N1CCCCC1 (centres undefined),-21%,·,-4%,0%,·,-102*
Cn1cc(/C=C/c2cc[n+](C)cc2)c2cc(Cl)ccc21,-16%,?,?,-3%,?,-102*
C[C@@H]1CC[C@H]2C(=O)O[C@@H](COc3ccc(C(C)(C)C)cc3)CN2[C@@H]1c1ccc(Br)cc1,·,-5%[14.3 µM],·,·,?,·
O=C(Nc1ccc2c(c1)C(=O)NC2=O)c1cc(Cl)ccc1Cl,-15%,·,i,-20%,·,-22
